# Laboratory results: publication PMC5540273 (PLoS ONE, 2017)
# Experiments:
# Details in all cases: concentration: 1 μM, replicates: in singlicate; n = 1
# PDPK1 = tested on: PDPK1
# PFTAIRE2 = tested on: PFTAIRE2
# PFTK1 = tested on: T1, PFTK1
# T1 construct: gene CDK14
# PHKG1 = tested on: PHKG1
# PHKG2 = tested on: PHKG2
# PIK3C2B = tested on: PIK3C2B
# PIK3C2G = tested on: PIK3C2G
# PIK3CA = tested on: PIK3CA
# PIK3CB = tested on: PIK3CB
# PIK3CD = tested on: PIK3CD
# PIK3CG = tested on: PIK3CG
# PIK4CB = tested on: T2, PIK4CB
# T2 construct: gene PI4KB
# PIKFYVE = tested on: PIKFYVE
# PIM1 = tested on: PIM1
# PIM2 = tested on: PIM2
# PIM3 = tested on: PIM3
# PIP5K1A = tested on: PIP5K1A
# PIP5K1C = tested on: PIP5K1C
# PIP5K2B = tested on: PIP5K2B
# PIP5K2C = tested on: T3, PIP5K2C
# T3 construct: gene PIP4K2C
# 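Further: KINOMEscan kinase panel screen.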
SMILES,%Inh (PDPK1),%Inh (PFTAIRE2),%Inh (PFTK1),%Inh (PHKG1),%Inh (PHKG2),%Inh (PIK3C2B),%Inh (PIK3C2G),%Inh (PIK3CA),%Inh (PIK3CB),%Inh (PIK3CD),%Inh (PIK3CG),%Inh (PIK4CB),%Inh (PIKFYVE),%Inh (PIM1),%Inh (PIM2),%Inh (PIM3),%Inh (PIP5K1A),%Inh (PIP5K1C),%Inh (PIP5K2B),%Inh (PIP5K2C)
COc1cc(Nc2nccc(N3CCC(NC(=O)C(C)c4ccc(Cl)cc4)C3)n2)cc(OC)c1OC (centres unmarked) [GSK1379757],0%,11%,6%,0%,0%,10%,0%,6%,0%,0%,2%,0%,0%,0%,0%,0%,42%,35%,3%,79%
Nc1n[nH]c2nnc(-c3ccccc3)c(-c3ccccc3)c12 [GW554060],3%,8%,19%,5%,0%,0%,0%,0%,47%,8%,0%,0%,12%,0%,0%,0%,11%,47%,14%,14%
O=C(NCCNc1ccnc(Nc2ccc(F)cc2)n1)Nc1ccc2c(c1)OCO2 [GSK1379882],0%,25%,0%,8%,7%,7%,0%,7%,0%,0%,10%,17%,8%,21%,0%,11%,7%,66%,0%,24%
CCS(=O)(=O)c1ccc(OC)c(Nc2ncc(-c3ccc(F)cc3)o2)c1.Cl [GW591947],0%,9%,1%,0%,0%,0%,0%,0%,0%,0%,0%,0%,0%,0%,0%,0%,0%,23%,3%,2%
Nc1ncnc2c1ncn2-c1cccc2ccccc12 [SKF-97184],0%,0%,1%,0%,0%,7%,0%,2%,0%,0%,3%,0%,40%,0%,32%,0%,0%,11%,0%,0%
O=C(Nc1n[nH]c2cc(-c3ccccc3F)ccc12)C1CC1 [SB-733371],0%,12%,0%,0%,0%,2%,3%,0%,18%,0%,6%,0%,10%,0%,0%,0%,32%,0%,24%,0%
Cc1ccccc1COc1cc(-n2cnc3cc(Cl)ccc32)sc1C(N)=O [GW813349],0%,0%,0%,0%,0%,24%,17%,21%,0%,0%,24%,0%,0%,2%,18%,0%,24%,37%,0%,24%
Nc1nccc2scc(-c3ccc4c(c3)CCN4C(=O)Cc3ccccc3)c12 [GSK2576924],19%,25%,23%,0%,12%,5%,0%,0%,0%,4%,5%,20%,0%,20%,0%,3%,3%,29%,15%,13%
Nc1n[nH]c2ncc(-c3ccccc3)cc12 [SB-517081],0%,7%,10%,0%,0%,3%,0%,0%,0%,0%,0%,0%,0%,12%,0%,0%,0%,38%,9%,23%
CCC(=O)c1c(-c2ccccc2)c2cc(Cl)ccc2c(=O)n1Cc1cc(S(C)(=O)=O)n(CCC(C)(C)O)n1,0%,0%,12%,18%,0%,41%,52%,32%,26%,36%,17%,0%,0%,15%,2%,16%,0%,0%,20%,0%
